This is a sample that favours compounds with a hit; in the whole collection about 19% have one here.
TDP1 cell noCPT – qHTS for Inhibitors of human tyrosyl-DNA phosphodiesterase 1 (TDP1): qHTS in cells in absence of CPT | DT40 Tdp1-/- hTDP1 cells, no CPT, ATP luminescence, 48 h | Potency, µM (titrated, usually from 46.2 µM), inactives show at the top dose activity change, negative = growth inhibition, actives largely listed as inhibitors | 15% of 420,000 active | AID 686978, 2013; further: potency means the concentration at half of the fitted maximal effect; on the % scale 0 is the no-effect control and ±100 the full control effect; nearly all actives have a fitted effect of over 55% in size
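Chicken DT40 Tdp1-/- cells stably complemented with human TDP1 were seeded at 400 cells/well with DMSO in place of 20 nM camptothecin. After compound pinning, cells grew at least 48 hr at 37 °C; viability read by CellTiter-Glo luminescence.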
SW480 rerep – DNA re-replication induction in SW480 cells | Potency, µM (highest dose often 46.1 µM), inactives show top-dose re-replication activation, usual class: activators | SW480 DNA re-replication, Hoechst DNA content imaging, 48 h | 1.8% of 340,000 active; further: potency means the concentration at half of the fitted maximal effect; % of control where 0% means no effect; nearly all actives have a fitted effect of over 55% in size
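SW480 cells exposed to compounds for 48 hr at 37 C, 5% CO2, then Hoechst-stained 40 min. Nuclear DNA content imaged by fluorescence scanning (405 nm excitation, 500-530 nm emission); re-replication scored as increased high-intensity nuclei.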
IL-1B inflam inh – inhibitors of inflammasome signaling (IL-1 beta secretion); THP-1 LPS/ATP IL-1B secretion, AlphaLISA, 16 h; stronger effect = lower value; activity change, % at 57.5 µM; 4.7% of 360,000 active; AID 743279; in the data active means activity change below about -50%; inconclusive means mostly about -30% to -49%; further: on the % scale 0 is the no-effect control and ±100 the full control effect
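Secreted IL-1B measured by AlphaLISA bead assay after 16 h compound exposure of THP-1 cells; compounds (final up to 57.5 uM) added 1 h before LPS (250 ng/mL) and ATP (1.25 mM) stimulation; lower signal means less secretion.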
BCR signal inh – blocks chronic active B-cell receptor signaling | ABC-DLBCL IkBa-CBG/CBR reporter, luminescence ratio, 4 h | Potency, µM (titrated, usually from 46.1 µM), for inactives: at the highest dose activity change, negative = inhibition, actives largely listed as inhibitors | 0.05% of 340,000 active | AID 493014; active means well fitted inhibition curve with a large enough effect in the signal ratio, with a control signal flat, not every such curve was filed as active; inconclusive means small, poorly fitted or top-dose-only effect, or effect the other way, or a change in a side signal; the % refers to the signal ratio;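 further: potency means the concentration at half of the fitted maximal effect; plate controls were basal doxycycline-induced cells for no effect and cells given 10 µM MG132 for full effect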
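Cell line TMD8 (human ABC DLBCL), stably expressing tet-inducible CBG68-IkBa fusion and CBR; IMDM/0.5% FBS; cpd up to 46 uM; dox induction, 4 h, 37C/5% CO2; dual luminescence; green/red ratio; MG132 control.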
TDP1 cell CPT – growth inhibition of DT40 Tdp1-/-;hTDP1 cells with camptothecin (screen for TDP1 inhibitors); chicken DT40 Tdp1-/-;hTDP1 cells + 20 nM CPT, ATP luminescence, 48 h; Potency, µM (highest dose often 46.2 µM), for the others: top-dose activity change, negative = growth inhibition, usual class: inhibitors; 12% of 420,000 active; AID 686979; further: potency means the concentration at half of the fitted maximal effect; on the % scale 0 is the no-effect control and ±100 the full control effect; nearly all actives have a fitted effect of over 55% in size
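Chicken DT40 Tdp1-/- cells complemented with human TDP1, 400 cells/well, exposed to compounds plus 20 nM camptothecin for at least 48 h at 37 C; viability read as ATP content by CellTiter-Glo luminescence.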
MCF10A rereplic – DNA re-replication induction in MCF 10a cells. MCF 10A DNA re-replication, Hoechst nuclear intensity, 48 h. Potency, µM (highest dose often 46.1 µM), without a hit: at the top dose activity, positive = re-replication, hits mostly activators. 2.9% of 350,000 active; further: potency means the concentration at half of the fitted maximal effect; % of control where 0% means no effect; nearly all actives have a fitted effect of over 50% in size
* marks the source's active call; other numbers are inactive results; u = inconclusive; x = no result given. Unless noted, the call rests on the fitted dose curve; in most records, active means well fitted curve in the direction sought with a large enough effect; inconclusive means small, poorly fitted or top-dose-only effect, or another doubt; inactive means no such curve, though single readings can be large; an effect the other way counts as inactive or inconclusive.

SMILES | TDP1 cell noCPT | SW480 rerep | IL-1B inflam inh | BCR signal inh | TDP1 cell CPT | MCF10A rereplic
COc1ccc(C(c2nnnn2CC2CCCO2)N2CCN(c3cccc(C)c3C)CC2)cc1 (centres undefined) | 18µM* | 2% | -23 | 1% | u | -19%
Cc1ccccc1NC(=O)CSc1nnc(-c2ccccc2)n1-c1ccccc1 | u | 6% | -29 | 12% | -75% | 0%
COc1ccc(C2=CCCCCC2)cc1OC | 12µM* | x | 7 | x | u | x
CCOC(=O)c1c2c3c(c(Cl)ccc3[nH]c1=O)C(=O)c1ccccc1-2 | u | -22% | -85* | 1% | -16% | u
COc1cccc(/C=N/NC(=O)c2cc3c(OC)cccc3[nH]2)c1O | 6.5µM* | 9.2µM* | 69 | u | 5.2µM* | 0%
Cc1ccc(Cl)cc1NC(=O)COC(=O)CSc1ccccc1 | -17% | -2% | -4 | 2% | 0% | 1%
CSc1ccccc1C(=O)NCCOc1cccc(C)c1 | -10% | 14% | -91* | -4% | -24% | 16%
O=C(Cn1cc(C(F)(F)F)ccc1=O)N/N=C/c1ccccc1O | 7.3µM* | 5.8µM* | 116 | 15% | 16µM* | 0%
Cc1cccc(NC(=O)N2CC=C(c3c[nH]c4ccccc34)CC2)c1C | 23µM* | x | x | x | 16µM* | x
Cc1nn(-c2ccccc2)c(N)c1Sc1ccccc1[N+](=O)[O-] | 16µM* | u | 10 | -1% | u | 10%
COc1ccc(Cn2c(=O)c3[nH]cnc3n(-c3ccccc3C)c2=O)cc1 | 5.2µM* | 16µM* | 36 | 16µM* | 3.7µM* | 16µM*
O=C(Nc1cccc(S(=O)(=O)N2CCCCC2)c1)c1c2c(nc3ccccc13)CCN(Cc1ccccc1)C2 | 18µM* | u | -1 | -4% | 21µM* | u
O=C(CN1C(=O)NC(c2ccccc2)(c2ccccc2)C1=O)N1CCN(c2ccc(F)cc2)CC1 | u | u | -6 | 0% | u | 20%
CCOC(=O)C1=C(C)NC(=O)NC1c1ccccc1OCc1c(F)cccc1Cl (centres undefined) | 16µM* | 11% | -9 | 0% | 23µM* | -4%
NS(=O)(=O)c1ccc(NC(=O)CSc2n[nH]c(=O)n2C2CC2)cc1 | 23% | -7% | 0 | u | -15% | -8%
CC(Oc1cc(F)ccc1[N+](=O)[O-])C(=O)N(C)CC(=O)Nc1ccccc1C(F)(F)F (centres undefined) | -28% | -9% | -4 | -5% | -14% | -21%
Cc1cccc(-c2noc(CCCC(=O)NCc3ccco3)n2)c1 | 16µM* | x | x | x | 15µM* | x
CCCCN(C(C)=O)c1c(CC)nc2ccc(C(=O)NCCCN(C)C)cn12 | u | x | -5 | x | u | x
COc1cc(OC)c(Cl)cc1N | 16µM* | -4% | -7 | 0% | u | u
CCN(CC(=O)Nc1ccccc1OC)C(=O)c1cc(S(=O)(=O)N2CCCCCC2)ccc1OC | 12µM* | -6% | -25 | 5% | 16µM* | -4%
COCCNc1nc(Oc2ccc(CC(=O)OC)cc2)c2sc(-c3ccccc3)cc2n1 | 18µM* | x | 4 | x | u | x
CCOC(=O)c1sc2nc(N3CCOCC3)c3c(c2c1N)CC(C(C)C)OC3 (centres undefined) | -13% | -12% | -6 | 1% | 8.2µM* | u
CCCOc1ccc2cc(-c3ccccn3)c(=O)oc2c1 | 16µM* | u | -11 | u | u | u
COC(=O)c1ccc(CC(=O)c2ccc(O)cc2O)o1 | u | -7% | 25 | u | u | 2%
